CBFb RUNX1 block: blocks binding between human CBF-beta and RUNX1. Potency, µM (top dose mostly 59.8 µM), for the others: at the highest dose activity, negative = inhibition, hits mostly inhibitors. Q01196+Q13951. 230,000 tested, under 10 active. AlphaScreen CBFb-His/RUNX1-biotin binding, biochemical; further: % of control where 0% means no effect
Target sequence (Q01196 whole entry, looked up): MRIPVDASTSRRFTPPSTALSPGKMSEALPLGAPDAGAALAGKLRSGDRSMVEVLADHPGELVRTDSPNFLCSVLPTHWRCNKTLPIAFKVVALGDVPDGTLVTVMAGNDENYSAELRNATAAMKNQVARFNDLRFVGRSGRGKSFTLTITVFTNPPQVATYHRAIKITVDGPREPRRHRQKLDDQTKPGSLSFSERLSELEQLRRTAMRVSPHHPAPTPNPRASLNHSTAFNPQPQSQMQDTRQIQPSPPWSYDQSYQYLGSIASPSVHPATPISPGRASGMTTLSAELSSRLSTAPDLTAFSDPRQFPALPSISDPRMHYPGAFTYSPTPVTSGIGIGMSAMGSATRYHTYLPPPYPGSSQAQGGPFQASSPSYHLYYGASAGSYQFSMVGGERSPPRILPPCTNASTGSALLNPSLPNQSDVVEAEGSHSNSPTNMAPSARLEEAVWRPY
Target sequence (Q13951 whole entry, looked up): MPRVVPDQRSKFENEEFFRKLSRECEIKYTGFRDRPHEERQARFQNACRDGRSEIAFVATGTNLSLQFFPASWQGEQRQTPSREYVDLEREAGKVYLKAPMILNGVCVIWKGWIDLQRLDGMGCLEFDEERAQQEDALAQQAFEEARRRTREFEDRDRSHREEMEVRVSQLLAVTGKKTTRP
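CBFb-His/RUNX1-biotin, 30 nM each, preincubated 20 min RT; compound 15 min RT; Ni + streptavidin beads 50 ng each, 90 min RT; AlphaScreen read.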
JMJD2E inh: inhibitors of human JMJD2E histone demethylase; B2RXH2; JMJD2E catalytic domain, FDH-coupled NADH fluorescence (FDH is formaldehyde dehydrogenase); Potency, µM (doses to about 57.1 µM), without a hit: top-dose activity change, negative = inhibition, hits mostly inhibitors; hit rate 1.6% among 230,000; active means well fitted inhibition curve with a large enough effect, not every such curve was filed as active; inconclusive means small, poorly fitted or top-dose-only effect, or another doubt; inactive means no such curve, though single readings can be large or run the other way;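 further: potency means the concentration at half of the fitted maximal effect; 0% = wells with enzyme and -100% = buffer wells without enzyme; nearly all actives have a fitted effect of over 50% in size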
HTT aggregate: reduces HttQ103-GFP aggregates in PC12 cells; PC12 HttQ103-GFP aggregates, Acumen cytometry, 40 h; hit rate 1.1% among 220,000; Potency, µM (top dose mostly 46.1 µM), inactives show at the highest dose activity change, negative = inhibition, usual class: inhibitors; AID 1688; further: potency means the concentration at half of the fitted maximal effect; on the % scale 0 is the no-effect control and ±100 the full control effect; nearly all actives have a fitted effect of over 60% in size
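Ecdysone-promoter PC12 model expressing HTT exon 1 Q103 fused to GFP, induced by tebufenozide at 100 nM final. Compounds titrated; aggregates sized 1–25 µm scored on a 488 nm laser cytometer.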
HPGD block: blocks human HPGD enzyme activity; P15428; purified HPGD, NADH fluorescence kinetic, PGE2 substrate; Potency, µM, inactives show top-dose activity change, negative = inhibition, usual class: inhibitors; hit rate 4.3% among 150,000; AID 894; active means well fitted inhibition curve with a large enough effect, not every such curve was filed as active; inconclusive means small, poorly fitted or top-dose-only effect, or another doubt; inactive means no such curve, though single readings can be large or run the other way; further: potency means the concentration at half of the fitted maximal effect; on the % scale 0 is the no-effect control and ±100 the full control effect
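20 nM HPGD preincubated 15 min at room temperature with compound in 50 mM Tris-HCl pH 8, 0.01% Tween 20. Started with 1 mM NAD+ and 30 uM prostaglandin E2; NADH fluorescence (360/450 nm) read 5 times over 30-s intervals, last minus first.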
ALDH1A1 inh: blocks purified human ALDH1A1 activity; Purified ALDH1A1, NADH fluorescence, propionaldehyde substrate; hit rate 7.3% among 220,000; Potency, µM (doses to about 75.3 µM), for inactives: top-dose activity, negative = inhibition, usual class: inhibitors; active means well fitted inhibition curve with a large enough effect, not every such curve was filed as active; inconclusive means small, poorly fitted or top-dose-only effect, or another doubt; inactive means no such curve, though single readings can be large or run the other way;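 further: potency means the concentration at half of the fitted maximal effect; plate controls were no enzyme wells and a reference inhibitor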
HTT ATP protect: Huntington cell model cytoprotection by ATP luminescence; PC12 HTT-Q103 induced, cytoprotection, ATP luminescence, 40 h; Potency, µM (highest dose often 56.4 µM), for the others: cytoprotection (ATP increase), hits mostly activators; hit rate 0.14% among 230,000; AID 1471; further: potency means the concentration at half of the fitted maximal effect; % of control where 0% means no effect; nearly all actives have a fitted effect of over 45% in size
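ATP quantification (ATPlite) reports survival of PC12 cells in which tebufenozide, 100 nM final, switches on Htt exon 1 with 103 glutamines linked to GFP; compounds are titrated.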
Starred values were filed as active, the others as inactive; ? = inconclusive; · = no result given; [ ] = another dose, or the depositor's remark. The list is not random: actives were taken first. Their share in the collection is about 9.8%. Unless noted, the call rests on the fitted dose curve; in most records, active means well fitted curve in the direction sought with a large enough effect; inconclusive means small, poorly fitted or top-dose-only effect, or another doubt; inactive means no such curve, though single readings can be large; an effect the other way counts as inactive or inconclusive.

SMILES	CBFb RUNX1 block	JMJD2E inh	HTT aggregate	HPGD block	ALDH1A1 inh	HTT ATP protect
C=CCN1C(c2ccccc2)=CS/C1=C(/C#N)c1nnc(N2CCOCC2)n1-c1ccccc1	-1%	?	6%	-29%	5.6µM*	22%[10 µM]
CN(C(=O)COC(=O)c1ccc(=O)n(Cc2ccccc2)n1)c1ccccc1	4%	9%	25%	·	8%	-23%
Cn1c(=O)c2[nH]c(CCCCC(=O)O)nc2n(C)c1=O	·	·	·	-1%	?	5%[10 µM]
C[C@H](N)C1CCC(C(=O)Nc2ccncc2)CC1 (some centres not stated)	·	·	·	·	·	8%[1.9 µM]
CCOC(=O)CSC1=NC(=O)/C(=C\c2ccc(Cl)cc2)S1	-1%	-1%	11%	2.2µM*	20µM*	-13%
Oc1ccc(-c2csc(-c3ccccc3)n2)cc1O	-25%	?	-6%	28µM*	?	-56%
O=C1OC(CO)C(O)C(O)C1O (configuration not stated)	10%	2%	0%	-5%	-4%	?
O=C(C1=C(O)C(=O)N(CCc2ccccc2)C1c1cccnc1)c1ccco1 (configuration not stated)	2%	1%	6%	-32%	18µM*	-7%
CCOc1ccc2cc(C(=O)c3ccccc3)c(=O)oc2c1	3%	-2%	5%	-17%	?	·
Cc1ccc(N(C)C(=O)n2cnc3ccccc32)cc1	3%	2%	1%	·	-8%	-2%[10 µM]
CCNc1ncc2nc(-c3cccs3)c(=O)n(-c3ccc(OC)cc3)c2n1	·	·	·	-13%	?	-13%
CCN(CC)S(=O)(=O)c1ccc(N2CCOCC2)c(NS(=O)(=O)c2cc(C(C)(C)C)ccc2C)c1	5%	5%	0%	-15%	14µM*	?
O=[N+]([O-])c1ccc(S(=O)(=O)Cc2ccccc2)c([N+](=O)[O-])c1	·	·	·	-15%	1.3µM*	-104%[10 µM]
O=C(NCC1CCCO1)C(c1cccs1)N(Cc1ccccc1Cl)C(=O)c1ccc(-c2ccccc2)[nH]1 (configuration not stated)	-23%	?	0%	-21%	-12%	7%[10 µM]
Cc1nc(NS(=O)(=O)c2ccccc2)sc1NC(=O)OC(C)C	-5%	-2%	0%	-18%	?	-10%
CC(C)(Oc1ccc(Cl)cc1)C(=O)OCn1nnc2ccccc2c1=O	16%	3%	-3%	?	5µM*	20%[10 µM]
COc1ccc(C(=O)NC(=S)Nc2ccc3c(c2)Cc2ccccc2-3)cc1	-4%	0%	-17%	-18%	10µM*	-22%
CN1CCN(c2nc3c(c(=O)n(C)c(=O)n3C)n2Cc2cccc3ccccc23)CC1	4%	-3%	7%	-8%	11µM*	-4%
Cc1ccccc1C(=O)NC(=S)Nc1ccc(Oc2ccc(Cl)cc2)cc1	3%	0%	-29%	-3%	?	-36%
C/C(=N\N=C(N)N)c1ccc(Cl)c(Cl)c1	1%	0%	14%	·	0%	-33%
Cn1c(Cc2cccs2)nnc1SCC(=O)N1CCCc2ccccc21	0%	0%	-8%	6%	-13%	7%
CCC(=O)Nc1ccc(C(=O)c2ccccc2)cc1	-2%	-1%	0%[9.22 µM]	14µM*	?	-18%
Oc1c(Cl)ccc(Cl)c1Cl	9%[21.7 µM]	·	·	-9%	-5%	12%
CCCCc1n[nH]c2c1/C(=N/OCC)CC(C)(C)C2	14%	1%	-29%[9.22 µM]	·	·	-12%[10 µM]
CCCn1[nH]cc(SC)c(=O)c1=O	-3%	-28%	4%	-6%	22µM*	-2%
SMILES	CBFb RUNX1 block	JMJD2E inh	HTT aggregate	HPGD block	ALDH1A1 inh	HTT ATP protect
Cc1ccc(CNS(=O)(=O)c2ccc3c(c2)n(C)c(=O)c(=O)n3C)cc1	4%	?	12%	·	?	12%
CCN(CC)c1ccc(C(=O)NNC(=O)CCl)cc1	-6%	?	?	·	10µM*	-164%
COc1ccc(NC(=O)CSc2ccc(NC(C)=O)cc2)cc1S(=O)(=O)N1CCCCC1	12%	4%	1%	1%	-10%	-15%[10 µM]
COc1cc(SC#N)ccc1N=Cc1c(C)[nH]n(-c2cccc3ccccc23)c1=O	11%	0%	16%	?	0.45µM*	·
COC(=O)c1cn(-c2ccccc2)nc1-c1ccccc1	15%	-3%	13%	-11%	-11%	?
COC(=O)c1cc(-c2ccc(NC(C)=O)cc2)nc2ccccc12	2%	?	20%	·	?	-143%
CCOC(=O)C1=C(C)NC(=S)NC1c1ccc(-c2ccc(Cl)cc2)o1 (configuration not stated)	0%	0%	?	-10%	4.5µM*	15%[10 µM]
CC(=O)Nc1ccc(-n2nnnc2SCC(=O)N2CCN(C(=O)c3ccco3)CC2)cc1	12%	-3%	3%	-14%	?	5%[10 µM]
CCOC(=O)c1c(NC(=O)CCc2ccc(CC)o2)sc(C)c1C	20%	-19%	-7%	?	?	-19%
CCOc1ccccc1-n1cnc2cc(C(=O)NCc3ccco3)ccc21	-10%	-2%	?	16µM*	-16%	-12%
Cc1cc(CN(C)C(=O)CC2C(=O)NCCN2Cc2c(F)cccc2Cl)on1 (configuration not stated)	8%	0%	-9%[9.22 µM]	·	·	-3%[10 µM]
CC(C)(C)NC(=O)NC(=O)COC(=O)c1ccc2c(c1)S(=O)(=O)N=C1CCCCCN12	6%	0%	-17%	-12%	?	-11%[10 µM]
CCn1c(SCC(=O)NCc2ccccc2)nc2ccccc2c1=O	2%	3%	-2%	-9%	5%	7%[10 µM]
COC(=O)Nc1sc2c(c1C(N)=O)CCCCCC2	9%	-3%	9%	14µM*	8.9µM*	1%
O=[N+]([O-])c1ccc(/C=N/NC(=S)Nc2ccccc2)o1	-20%	-2%	2%	25µM*	2%	21%[1.9 µM]
Cn1c(=NC(=O)COc2ccccc2)sc2cccc(F)c21	3%	7%	-10%[9.22 µM]	·	·	1%[10 µM]
Cc1ccc(OCCOc2ccc(Br)cc2)c([N+](=O)[O-])n1	11%	-13%	-30%	10µM*	?	12%[10 µM]
CCC/C=C(\CCC)C(NS(=O)(=O)c1ccc(C(F)(F)F)cc1)c1ccc(-c2ccccc2)cc1 (configuration not stated)	-4%	5%	·	-15%	22µM*	-47%
CCCSC1=N/C(=C\C=C\c2ccco2)C(=O)S1	·	8.9µM*	19%	-28%	28µM*	-1%
O=C(c1ccc(Br)cc1)N1CCCC1	-4%	5%	17%	7.9µM*	-7%	-4%
O=[N+]([O-])c1cc(Cl)c2cccnc2c1O	?	13µM*	?	·	-10%	-170%
Cc1ccc(NCC(=O)N/N=C/c2cc3ccccc3nc2Cl)cc1	-8%	-11%	22%	-14%	10µM*	-32%

Compound activity: PubChem BioAssay, National Center for Advancing Translational Sciences (NCATS)
